Experimental data: the supplement of paper PMC11001985

compound: C#CCNC(=O)CCSSCCC(=O)NCCc1ccc(C=O)c(C=O)c1; assay: lysine labeling ratio R10:1 (500 µM / 50 µM probe), SILAC-ABPP in living cells; higher = lower intrinsic lysine reactivity toward the probe, active = 2 or less; conditions: HeLa; probe concentrations 500 vs 50 µM
Summary of the method: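 Forward and reverse SILAC label swaps were used with living light and heavy HeLa cells in PBS at room temperature, which were given an alkyne-tagged, disulfide-linked lysine probe at 50 µM or 500 µM. R is the per-lysine filtered median high-probe/low-probe MS1 peptide ratio, with the median then taken across both swap directions. Values are limited to 20.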

UniProt P26038, sequence (P26038 whole entry): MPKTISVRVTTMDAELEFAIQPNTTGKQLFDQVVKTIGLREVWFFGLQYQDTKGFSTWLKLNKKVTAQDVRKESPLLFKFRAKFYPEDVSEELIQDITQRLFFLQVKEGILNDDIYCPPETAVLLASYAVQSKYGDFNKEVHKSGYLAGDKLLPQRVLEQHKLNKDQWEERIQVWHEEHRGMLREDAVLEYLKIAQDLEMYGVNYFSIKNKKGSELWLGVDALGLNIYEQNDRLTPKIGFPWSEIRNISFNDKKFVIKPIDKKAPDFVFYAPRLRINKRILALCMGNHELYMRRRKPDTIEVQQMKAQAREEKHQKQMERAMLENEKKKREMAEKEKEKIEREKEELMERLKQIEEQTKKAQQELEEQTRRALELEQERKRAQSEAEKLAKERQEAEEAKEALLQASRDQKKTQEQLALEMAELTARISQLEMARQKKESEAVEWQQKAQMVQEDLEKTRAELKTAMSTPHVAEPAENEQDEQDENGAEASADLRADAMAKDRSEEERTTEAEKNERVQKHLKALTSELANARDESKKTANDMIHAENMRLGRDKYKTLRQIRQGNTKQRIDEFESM
UniProt Q9UHN6, sequence (Q9UHN6 whole entry): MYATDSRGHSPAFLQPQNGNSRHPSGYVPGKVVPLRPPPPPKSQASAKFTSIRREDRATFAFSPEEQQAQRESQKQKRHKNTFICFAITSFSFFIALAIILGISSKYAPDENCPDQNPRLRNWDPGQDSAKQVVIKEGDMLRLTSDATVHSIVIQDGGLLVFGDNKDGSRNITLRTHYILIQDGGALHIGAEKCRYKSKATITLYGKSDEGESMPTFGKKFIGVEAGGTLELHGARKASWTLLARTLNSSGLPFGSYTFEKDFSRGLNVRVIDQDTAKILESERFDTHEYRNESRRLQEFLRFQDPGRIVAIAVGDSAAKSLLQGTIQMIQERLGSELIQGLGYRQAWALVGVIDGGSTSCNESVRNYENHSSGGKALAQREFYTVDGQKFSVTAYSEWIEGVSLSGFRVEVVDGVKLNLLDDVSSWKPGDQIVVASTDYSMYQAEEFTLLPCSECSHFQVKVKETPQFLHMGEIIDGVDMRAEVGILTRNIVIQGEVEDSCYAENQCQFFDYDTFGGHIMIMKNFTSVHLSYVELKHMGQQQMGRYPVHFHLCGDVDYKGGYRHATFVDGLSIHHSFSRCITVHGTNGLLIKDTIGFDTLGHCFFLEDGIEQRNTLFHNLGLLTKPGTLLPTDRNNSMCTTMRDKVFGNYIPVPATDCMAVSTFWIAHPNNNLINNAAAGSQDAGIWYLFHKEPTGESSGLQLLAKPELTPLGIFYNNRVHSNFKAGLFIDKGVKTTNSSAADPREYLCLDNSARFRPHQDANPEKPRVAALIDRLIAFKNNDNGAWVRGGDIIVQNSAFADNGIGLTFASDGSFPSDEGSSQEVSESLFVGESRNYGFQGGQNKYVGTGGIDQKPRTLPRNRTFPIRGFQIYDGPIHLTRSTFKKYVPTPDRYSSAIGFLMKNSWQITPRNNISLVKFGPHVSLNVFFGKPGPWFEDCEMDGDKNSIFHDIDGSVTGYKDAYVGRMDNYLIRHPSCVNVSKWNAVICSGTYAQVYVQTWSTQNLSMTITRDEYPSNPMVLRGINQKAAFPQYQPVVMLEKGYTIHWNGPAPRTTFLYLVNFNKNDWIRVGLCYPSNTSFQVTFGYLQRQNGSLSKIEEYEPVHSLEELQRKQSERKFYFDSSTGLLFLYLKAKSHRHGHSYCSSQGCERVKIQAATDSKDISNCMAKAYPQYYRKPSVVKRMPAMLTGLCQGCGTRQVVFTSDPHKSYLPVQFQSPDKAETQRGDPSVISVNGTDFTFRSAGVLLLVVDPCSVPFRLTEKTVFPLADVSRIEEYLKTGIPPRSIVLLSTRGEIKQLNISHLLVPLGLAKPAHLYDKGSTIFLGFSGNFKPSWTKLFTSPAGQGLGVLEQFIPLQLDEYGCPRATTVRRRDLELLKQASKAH
UniProt P30101, sequence (P30101 whole entry): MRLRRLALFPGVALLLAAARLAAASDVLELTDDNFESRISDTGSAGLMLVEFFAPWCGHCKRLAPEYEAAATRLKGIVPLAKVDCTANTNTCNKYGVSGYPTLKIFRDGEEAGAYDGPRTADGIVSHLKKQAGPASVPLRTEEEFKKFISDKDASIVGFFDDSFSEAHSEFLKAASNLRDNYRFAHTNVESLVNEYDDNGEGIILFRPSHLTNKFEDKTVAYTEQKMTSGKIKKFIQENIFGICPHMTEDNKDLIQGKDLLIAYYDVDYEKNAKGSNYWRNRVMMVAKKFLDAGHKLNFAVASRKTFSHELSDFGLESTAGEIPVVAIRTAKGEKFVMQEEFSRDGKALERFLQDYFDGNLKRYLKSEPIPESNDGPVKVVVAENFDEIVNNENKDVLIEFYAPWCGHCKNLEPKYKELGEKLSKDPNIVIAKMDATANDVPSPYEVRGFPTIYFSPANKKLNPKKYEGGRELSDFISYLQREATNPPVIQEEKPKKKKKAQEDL
UniProt Q8IVT2, sequence (Q8IVT2 whole entry): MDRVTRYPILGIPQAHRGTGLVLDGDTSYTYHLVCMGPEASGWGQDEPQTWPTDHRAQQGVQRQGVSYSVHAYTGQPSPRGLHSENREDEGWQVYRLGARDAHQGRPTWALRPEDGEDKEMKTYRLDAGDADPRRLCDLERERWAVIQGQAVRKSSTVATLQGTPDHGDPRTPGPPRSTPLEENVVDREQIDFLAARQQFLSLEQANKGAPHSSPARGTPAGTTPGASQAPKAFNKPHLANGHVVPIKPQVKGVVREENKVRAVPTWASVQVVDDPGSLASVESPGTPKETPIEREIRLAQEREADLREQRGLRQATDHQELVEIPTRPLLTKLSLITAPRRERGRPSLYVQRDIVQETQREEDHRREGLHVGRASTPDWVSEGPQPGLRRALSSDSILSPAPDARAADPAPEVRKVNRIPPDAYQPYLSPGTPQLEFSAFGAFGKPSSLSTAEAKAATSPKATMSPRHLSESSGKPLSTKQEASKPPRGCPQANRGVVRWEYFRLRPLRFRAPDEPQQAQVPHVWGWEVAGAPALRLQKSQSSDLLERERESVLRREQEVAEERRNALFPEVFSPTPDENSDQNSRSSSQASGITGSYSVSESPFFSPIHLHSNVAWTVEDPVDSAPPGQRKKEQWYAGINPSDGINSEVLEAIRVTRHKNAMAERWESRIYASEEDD
UniProt Q8N441, sequence (Q8N441 whole entry): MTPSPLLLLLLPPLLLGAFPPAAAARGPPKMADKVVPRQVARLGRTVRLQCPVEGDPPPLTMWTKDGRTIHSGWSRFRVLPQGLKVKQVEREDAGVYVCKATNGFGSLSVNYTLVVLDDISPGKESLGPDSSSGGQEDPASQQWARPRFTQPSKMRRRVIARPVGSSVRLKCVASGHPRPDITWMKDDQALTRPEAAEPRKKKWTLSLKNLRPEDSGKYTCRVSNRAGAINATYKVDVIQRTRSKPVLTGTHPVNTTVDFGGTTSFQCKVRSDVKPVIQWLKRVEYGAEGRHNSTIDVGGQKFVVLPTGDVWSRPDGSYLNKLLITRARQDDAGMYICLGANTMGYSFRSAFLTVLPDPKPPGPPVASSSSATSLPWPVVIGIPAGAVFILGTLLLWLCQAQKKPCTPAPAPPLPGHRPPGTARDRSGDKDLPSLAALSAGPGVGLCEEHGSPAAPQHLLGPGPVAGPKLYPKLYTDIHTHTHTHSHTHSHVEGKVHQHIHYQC
UniProt Q12797, sequence (Q12797 whole entry): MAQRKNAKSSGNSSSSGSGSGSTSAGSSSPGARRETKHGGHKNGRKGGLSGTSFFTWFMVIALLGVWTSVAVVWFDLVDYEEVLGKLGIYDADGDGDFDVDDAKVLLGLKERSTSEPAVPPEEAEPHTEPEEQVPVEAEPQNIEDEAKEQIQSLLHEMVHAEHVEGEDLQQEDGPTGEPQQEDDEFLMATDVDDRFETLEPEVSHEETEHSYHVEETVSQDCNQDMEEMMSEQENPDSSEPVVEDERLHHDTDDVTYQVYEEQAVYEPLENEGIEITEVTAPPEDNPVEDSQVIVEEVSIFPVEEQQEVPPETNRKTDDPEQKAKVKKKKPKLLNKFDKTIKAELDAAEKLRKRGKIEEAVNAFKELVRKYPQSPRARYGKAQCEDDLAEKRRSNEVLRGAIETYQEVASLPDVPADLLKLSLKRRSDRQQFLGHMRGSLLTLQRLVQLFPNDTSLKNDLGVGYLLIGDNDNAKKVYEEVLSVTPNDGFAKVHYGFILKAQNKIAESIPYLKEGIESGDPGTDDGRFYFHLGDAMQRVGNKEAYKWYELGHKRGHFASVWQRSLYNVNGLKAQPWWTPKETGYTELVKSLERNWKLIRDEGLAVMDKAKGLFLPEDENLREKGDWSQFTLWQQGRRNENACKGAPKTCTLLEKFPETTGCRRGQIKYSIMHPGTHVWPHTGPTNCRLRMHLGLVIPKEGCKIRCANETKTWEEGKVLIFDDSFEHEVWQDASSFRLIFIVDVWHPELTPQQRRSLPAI
UniProt Q8NC51, sequence (Q8NC51 whole entry): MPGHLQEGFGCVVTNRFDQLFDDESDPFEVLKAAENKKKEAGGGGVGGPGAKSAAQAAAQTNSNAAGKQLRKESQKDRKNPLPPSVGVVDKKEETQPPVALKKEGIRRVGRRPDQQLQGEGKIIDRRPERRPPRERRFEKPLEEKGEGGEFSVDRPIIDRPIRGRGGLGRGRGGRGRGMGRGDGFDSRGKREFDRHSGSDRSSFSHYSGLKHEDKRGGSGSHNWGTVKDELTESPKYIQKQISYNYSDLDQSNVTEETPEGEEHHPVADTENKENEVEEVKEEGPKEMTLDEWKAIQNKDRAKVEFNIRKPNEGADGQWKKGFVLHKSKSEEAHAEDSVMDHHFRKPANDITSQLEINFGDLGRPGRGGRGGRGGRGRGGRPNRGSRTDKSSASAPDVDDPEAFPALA
UniProt P80723, sequence (P80723 whole entry): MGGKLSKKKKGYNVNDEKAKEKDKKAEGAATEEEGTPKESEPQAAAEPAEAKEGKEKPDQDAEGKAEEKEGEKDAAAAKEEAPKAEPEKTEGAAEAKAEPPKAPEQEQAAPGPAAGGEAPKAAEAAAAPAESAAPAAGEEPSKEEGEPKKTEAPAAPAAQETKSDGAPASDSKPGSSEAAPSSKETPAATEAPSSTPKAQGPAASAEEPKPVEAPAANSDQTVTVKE

| Target | lysine labeling ratio R10:1 |
| --- | --- |
| GGT1 (lysine site: K181) (UniProt P19440) | 1.46 (active) |
| LAMA5 (lysine site: K2481) (UniProt O15230) | 1.15 (active) |
| EHD2 (lysine site: K491) (UniProt Q9NZN4) | 1.25 (active) |
| ASPH (lysine site: K588) (UniProt Q12797) | 1.1 (active) |
| SLC3A2 (lysine site: K255) (UniProt P08195) | 1.64 (active) |
| PDIA3 (lysine site: K362) (UniProt P30101) | 2.15 (inactive) |
| ALCAM (lysine site: K60) (UniProt Q13740) | 2.97 (inactive) |
| COL5A1 (lysine site: K1708) (UniProt P20908) | 1.7 (active) |
| LAMB1 (lysine site: K1492) (UniProt P07942) | 4.06 (inactive) |
| SPTAN1 (lysine site: K296) (UniProt Q13813) | 2.12 (inactive) |
| UniProt P62805 (lysine site: K32) | 7.5 (inactive) |
| FN1 (lysine site: K248) (UniProt P02751) | 2.7 (inactive) |
| YBX1 (lysine site: K264) (UniProt P67809) | 4.18 (inactive) |
| PDIA4 (lysine site: K582) (UniProt P13667) | 2.17 (inactive) |
| ANXA1 (lysine site: K214) (UniProt P04083) | 6.33 (inactive) |
| CPNE1 (lysine site: K73) (UniProt Q99829) | 2.97 (inactive) |
| UniProt Q9UHN6 (lysine site: K376) | 3.02 (inactive) |
| EGFR (lysine site: K328) (UniProt P00533) | 3.46 (inactive) |
| THBS1 (lysine site: K50) (UniProt P07996) | 4.26 (inactive) |
| UniProt Q8N441 (lysine site: K154) | 1.13 (active) |

| Target | lysine labeling ratio R10:1 |
| --- | --- |
| MYO1C (lysine site: K667) (UniProt O00159) | 2.86 (inactive) |
| UniProt P62244 (lysine site: K32) | 4.35 (inactive) |
| MISP (lysine site: K540) (UniProt Q8IVT2) | 1 (active) |
| UniProt P62280 (lysine site: K30) | 4.32 (inactive) |
| MYH9 (lysine site: K1867) (UniProt P35579) | 2.53 (inactive) |
| MELTF (lysine site: K544) (UniProt P08582) | 2.25 (inactive) |
| ITGB1 (lysine site: K238) (UniProt P05556) | 1.34 (active) |
| EZR (lysine site: K400) (UniProt P15311) | 6.03 (inactive) |
| UniProt Q15149 (lysine site: K1833) | 2.22 (inactive) |
| CCT6A (lysine site: K199) (UniProt P40227) | 0.593 (active) |
| BASP1 (lysine site: K143) (UniProt P80723) | 3.54 (inactive) |
| THRAP3 (lysine site: K346) (UniProt Q9Y2W1) | 2.43 (inactive) |
| NRP1 (lysine site: K536) (UniProt O14786) | 5.72 (inactive) |
| MSN (lysine site: K388) (UniProt P26038) | 1.79 (active) |
| MSN (lysine site: K412) (UniProt P26038) | 3.35 (inactive) |
| IGSF3 (lysine site: K811) (UniProt O75054) | 3.23 (inactive) |
| APOC3 (lysine site: K44) (UniProt P02656) | 3.68 (inactive) |
| CCT8 (lysine site: K400) (UniProt P50990) | 4.01 (inactive) |
| SERBP1 (lysine site: K303) (UniProt Q8NC51) | 2.74 (inactive) |
| TLN1 (lysine site: K875) (UniProt Q9Y490) | 7.4 (inactive) |
